Hits are enriched below; roughly 4% of the tested compounds scored in any of these assays.
Peg3 promoter = Peg3 promoter activity inhibition; HeLa PEG-Prom luciferase reporter, luminescence, overnight; inhibition, % at 20 µM; hit rate 1.7% among 360,000; AID 588405;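 active = inhibition of at least 50% at 20 µM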
HIF-2a inh = inhibitors of HIF-2a; inhibition, % at 18.8 µM; 786-0 RCC cells HIF-2a reporter, luciferase luminescence, overnight; hit rate 0.72% among 360,000;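 active = inhibition of the luminescence signal of 40% or more relative to plate controls, in a single-dose primary screen at 18.75 µM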
TWEAK-Fn14 inh = TWEAK-Fn14 signaling inhibition | inhibition, % at 10 µM | hit rate 2% among 360,000 | AID 1159606 | TWEAK-stimulated Fn14 reporter cells, luciferase luminescence, 8 h; in the data active = inhibition above about 50%
KKLEB tox = counter-screen for CF NF-kB inhibitors: cytotoxicity | hit rate 0.36% among 360,000 | activity change (cytotoxicity), % at 5 µM | AID 602141 | KKLEB CF airway cells viability, ATPlite luminescence, overnight; active compounds read low; cells stimulated with P. aeruginosa culture filtrate;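 active = corrected activity change at or below -50% at 5 µM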
CF NFkB block = inhibitors of cystic fibrosis induced NF-kB | KKLEB NF-kB-GFP reporter, PAF-induced, GFP fluorescence overnight | inhibition, % at 5 µM | hit rate 0.86% among 360,000 | AID 588850;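 active = at least 50% inhibition at 5 µM, scaled per plate between neutral and stimulator controls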;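 also: PAF is a Pseudomonas aeruginosa culture filtrate used as stimulus; plate controls were PAF-stimulated DMSO wells for no effect and unstimulated DMSO wells for full effect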
TROY signal inh = TROY signaling inhibition | Q293 LMP1-TROYcd NF-kB luciferase reporter, 4 h | inhibition, % at 10 µM | hit rate 0.98% among 360,000;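 active = compounds whose plate-normalised and pattern-corrected inhibition of the luciferase reporter signal at the single screening dose is 50% or more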
Starred values were filed as active, the others as inactive.

What do the screens show for `CC1(c2ccccc2)O[C@@H]2C[C@H]3[C@@H]4CCC5=CC(=O)C=C[C@]5(C)[C@@]4(F)[C@@H](O)C[C@]3(C)[C@]2(C(=O)CO)O1` (some centres undefined)?
Peg3 promoter: 11.3; HIF-2a inh: 29.4; TWEAK-Fn14 inh: 0.3; KKLEB tox: 38.5; CF NFkB block: 71.7*; TROY signal inh: 32.4

How did CN(C(=O)COC(=O)c1cc2c(s1)CCCCC2)c1ccccc1 do in these assays?
Peg3 promoter: -24.1; HIF-2a inh: -36.6; TWEAK-Fn14 inh: -2.1; KKLEB tox: -0.6; CF NFkB block: -26.2; TROY signal inh: -31.7

How did COc1ccc(NC(=O)C2CCN(S(=O)(=O)c3c(C)nn(C)c3C)CC2)cc1 do in these assays?
Peg3 promoter: 2.8; HIF-2a inh: 14.0; TWEAK-Fn14 inh: -5.6; KKLEB tox: -1.1; CF NFkB block: -11.8; TROY signal inh: 5.2

What do the screens show for `Cc1cc(C(=O)COC(=O)c2ccc[nH]c2=O)c(C)n1-c1ccccc1`?
Peg3 promoter: -12.8; HIF-2a inh: 43.8*; TWEAK-Fn14 inh: 58.4*; KKLEB tox: -10.8; CF NFkB block: -1.6; TROY signal inh: 71.1*

What do the screens show for `O=C(CCCCCNc1nc(=S)[nH]c2ccccc12)N1CCN(c2ccccn2)CC1`?
Peg3 promoter: 55.7*; HIF-2a inh: 7.4; TWEAK-Fn14 inh: 23.3; KKLEB tox: -0.2; CF NFkB block: -1.5; TROY signal inh: 37.6

How did C[C@@H]1CC=C[C@H]2[C@H]1C(=O)N(Cc1ccccc1)[C@H]2c1ccoc1 do in these assays?
Peg3 promoter: -47.9; HIF-2a inh: 18.9; TWEAK-Fn14 inh: 22.0; KKLEB tox: -5.3; CF NFkB block: 28.0; TROY signal inh: 5.3

Results for COc1ccc(/C=N/NC(=O)c2nc(-c3ccccc3)cc(-c3ccccc3)n2)cc1O ?
Peg3 promoter: -7.2; HIF-2a inh: -0.2; TWEAK-Fn14 inh: 53.9*; KKLEB tox: -10.8; CF NFkB block: 4.7; TROY signal inh: -30.6

What do the screens show for `CN(C)CCN1C(=O)c2cccc3cc([N+](=O)[O-])cc(c23)C1=O`?
Peg3 promoter: 97.2*; HIF-2a inh: 46.2*; TWEAK-Fn14 inh: -125.2; KKLEB tox: -14.4; CF NFkB block: -146.4; TROY signal inh: -89.1

What do the screens show for `CN(C)c1ccc(CC(=O)N2CCCC(c3cc(C(=O)Nc4ccccc4)no3)C2)cc1` (centres undefined)?
Peg3 promoter: -110.7; HIF-2a inh: -115.9; TWEAK-Fn14 inh: 71.3*; KKLEB tox: -5.5; CF NFkB block: -5.7; TROY signal inh: 76.3*

What do the screens show for `CC(C)C[C@H]1CN(CCCC[C@H]2CNC(=O)C(=O)N2CCc2ccc(O)cc2)C(=O)C(=O)N1CCc1ccccc1`?
HIF-2a inh: -0.7; TWEAK-Fn14 inh: -0.4; TROY signal inh: 11.0

What do the screens show for `CC(C)Cc1cc(C(=O)Nc2ccc(Br)cc2)no1`?
Peg3 promoter: -327.1; HIF-2a inh: -362.3; TWEAK-Fn14 inh: -13.4; KKLEB tox: 4.6; CF NFkB block: -15.0; TROY signal inh: -17.1

How did CCOC(=O)c1c(C)[nH]c(C(=O)CSc2ccccc2)c1C do in these assays?
Peg3 promoter: -147.8; HIF-2a inh: -150.9; TWEAK-Fn14 inh: 67.2*; KKLEB tox: -10.0; CF NFkB block: -2.0; TROY signal inh: 37.9

What do the screens show for `O=C(O)CCC(=O)NNC(=O)CCCOc1ccc(Cl)cc1Cl`?
Peg3 promoter: 10.6; HIF-2a inh: 1.6; TWEAK-Fn14 inh: 97.2*; KKLEB tox: -2.0; CF NFkB block: 3.8; TROY signal inh: -5.6

Results for c1ccc2c(C[C@@H]3CNCCN3CC3CCCCC3)cccc2c1 ?
Peg3 promoter: 93.6*; HIF-2a inh: 8.1; TWEAK-Fn14 inh: -11.0; KKLEB tox: -2.8; CF NFkB block: 11.2; TROY signal inh: 4.2

What do the screens show for `C/C(=N\NC(=O)COc1ccc(C(C)(C)C)cc1)c1ccccc1`?
Peg3 promoter: -31.7; HIF-2a inh: -38.3; TWEAK-Fn14 inh: -4.8; KKLEB tox: -3.5; CF NFkB block: 0.6; TROY signal inh: -33.7

What do the screens show for `C=CCOC(=O)c1[nH]c2c(c1C)C(=O)CC(c1cc(OC)c(OC)c(OC)c1)C2` (centres undefined)?
Peg3 promoter: 16.9; HIF-2a inh: -5.6; TWEAK-Fn14 inh: 64.2*; KKLEB tox: 2.6; CF NFkB block: -1.8; TROY signal inh: 46.1

What do the screens show for `Cn1nc(C(=O)OCC(=O)Nc2ccc(SC(F)F)cc2)c2ccccc2c1=O`?
Peg3 promoter: -17.0; HIF-2a inh: -11.0; TWEAK-Fn14 inh: -14.7; KKLEB tox: 11.9; CF NFkB block: 13.9; TROY signal inh: 20.1

What do the screens show for `O=C(COC(=O)c1ccccn1)Nc1ccc2c(c1)OCCO2`?
Peg3 promoter: 11.4; HIF-2a inh: -10.8; TWEAK-Fn14 inh: -7.6; KKLEB tox: -5.4; CF NFkB block: -14.5; TROY signal inh: -32.6

How did Cc1ccc(NC(=O)CSc2nnc(-c3ccncc3)n2N)cc1C do in these assays?
Peg3 promoter: 16.3; HIF-2a inh: 5.0; TWEAK-Fn14 inh: -4.6; KKLEB tox: 10.0; CF NFkB block: 10.4; TROY signal inh: -19.2

Results for O=C(CO)c1c[nH]c2ccccc12 ?
Peg3 promoter: 107.5*; HIF-2a inh: 18.9; TWEAK-Fn14 inh: 2.0; KKLEB tox: -6.4; CF NFkB block: 16.6; TROY signal inh: 15.5

What do the screens show for `CCN(CC)CCNC(=O)c1ccc(NC(=O)c2cc(-c3ccco3)nc3ccccc23)cc1`?
Peg3 promoter: 60.9*; HIF-2a inh: 23.7; TWEAK-Fn14 inh: -9.4; KKLEB tox: -3.4; CF NFkB block: -29.9; TROY signal inh: 3.7

Results for CCc1nc2ccc(C(=O)Nc3cc(-c4ccccc4)ccc3OC)cn2c1N(C)Cc1nccs1 ?
Peg3 promoter: 67.5*; HIF-2a inh: -9.7; TWEAK-Fn14 inh: 41.5; KKLEB tox: -35.1; CF NFkB block: 45.0; TROY signal inh: 7.7

What do the screens show for `CCCCNC(=O)c1ccc(SCC(=O)N(CC)CC)c([N+](=O)[O-])c1`?
Peg3 promoter: 8.0; HIF-2a inh: 13.0; TWEAK-Fn14 inh: -11.2; KKLEB tox: 9.9; CF NFkB block: -5.4; TROY signal inh: -0.8

Results for CN(C)CCN(C(=O)CCS(=O)(=O)c1ccccc1)c1nc2cc3c(cc2s1)OCO3 ?
Peg3 promoter: -32.7; HIF-2a inh: -20.9; TWEAK-Fn14 inh: 12.8; KKLEB tox: -5.2; CF NFkB block: 15.5; TROY signal inh: -20.6

What do the screens show for `CC(=O)N(CC(=O)Nc1sc(C)c(C)c1C(N)=O)Cc1ccccc1`?
Peg3 promoter: 14.8; HIF-2a inh: 21.8; TWEAK-Fn14 inh: 1.9; KKLEB tox: 4.4; CF NFkB block: -6.7; TROY signal inh: 1.5

What do the screens show for `Cc1c(C(=O)Oc2cccc3ccccc23)cnn1-c1ccccc1`?
Peg3 promoter: -312.1; HIF-2a inh: -64.2; TWEAK-Fn14 inh: 72.8*; KKLEB tox: -3.3; CF NFkB block: -5.0; TROY signal inh: 82.2*

Compound activity (PubChem BioAssay)
